Results taken from PubChem BioAssay AID2061322 (National Center for Advancing Translational Sciences (NCATS), 2025).
Results filed as inconclusive are left out. The source made the active and inactive calls. Calls come from the whole dose curve; as a rule, active = well fitted inhibition curve with a large enough effect; inconclusive = small, poorly fitted or top-dose-only effect; inactive = flat fitted curve, though single readings scatter.

Assay: Identification of antibody-drug conjugate (ADC) payloads which are substrates of ATP-binding cassette drug efflux transporters: ABCG2-HEK293-R5 cell line with Ko143
Settings: ABCG2-HEK293-R5 with Ko143, CellTiter-Glo viability, 48 h
Text: Antibody-drug conjugates (ADCs) feature an antibody recognizing a specific protein joined to a potent toxic payload. Numerous antibody-drug conjugates have received FDA approval; however, clinical resistance arises. Resistance mechanisms include decreased expression or mutation of the antibody target, impaired payload release, or increased expression of ATP-binding cassette (ABC) efflux transporters associated with multidrug resistance. We therefore sought to characterize the interaction of ABC multidrug transporters with ADC payloads. We performed a high-throughput screen with 27 common ADC payloads using cells lines expressing ABC transporters P-glycoprotein (P-gp, encoded by ABCB1) or ABCG2 (encoded by ABCG2). Confirmatory assays were also performed using cells transfected to express P-gp, ABCG2, or MRP1 (encoded by ABCC1). Several commonly used ADC payloads were substrates of P-gp, including calicheamicin gamma1, monomethyl auristatin E, DM1, and DM4. All the pyrrolobenzodiazepines tested - SJG136, SGD-1882, SG2057, and SG3199 - were substrates of P-gp, ABCG2, and MRP1. […] These findings highlight the risk of transporter-mediated resistance with certain ADC payloads and underscore the importance of selecting payloads that evade ABC transporter recognition in future ADC development.
HEK-293 cells were transfected with empty vector (pcDNA) or vector containing the human ABCB1 (MDR-19), ABCG2 (R-5), or ABCC1 gene (MRP1) and were maintained in EMEM with 2 mg/mL G418 added to maintain transporter expression. The HeLa derivative KB-3-1 and the P-gp overexpressing KB-8-5-11 subline were maintained in DMEM; KB-8-5-11 additionally received 100 ng/mL colchicine. H460 parental cells were obtained from the Division of Cancer Treatment and Diagnosis Tumor Repository, National Cancer Institute at Frederick, MD and were cultured in RPMI. The ABCG2 expressing subline H460 MX20 was generated by selecting H460 cells in 20 nM mitoxantrone. Media in all cases was supplemented with 10% FBS and 1% penicillin-streptomycin. We explored 27 common ADC payloads, in two orthogonal, paired cell line sets-a drug selected and transfected set for each transporter--to identify substrates of the ABC transporters P-gp and ABCG2. Compounds were sourced from Levena Biopharma (San Diego, CA), Selleck Chem (Houston, TX), ChemieTek (Indianapolis, IN), or Microsource Discovery Systems (Gaylordsville, CT). Screening was performed as previously described. Briefly, cells were plated at a density of 500 cells/well in 1536 well plates with compounds added using a 1536-head pin tool (Kalypsys, San Diego CA). Cells were incubated with cytotoxic drugs and processed with CellTiter Glo reagent (Promega, Madison, WI) to determine viability after 48 hours. P-gp substrates were identified by comparing compound activity between paired sets of low-expressing (sensitive) and over-expressing (resistant) cell lines.

## CN(C)CCOc1ccc2[nH]c(C(=O)N3C[C@@H](CCl)c4c3cc(O)c3ccccc43)cc2c1
  Potency: 1.9 nM (active)

## CCN[C@H]1CO[C@@H](O[C@H]2[C@H](O[C@H]3C#C/C=C\C#C[C@]4(O)CC(=O)C(NC(=O)OC)=C3/C4=C\CSSSC)O[C@H](C)[C@@H](NO[C@H]3C[C@H](O)[C@H](SC(=O)c4c(C)c(I)c(O[C@@H]5O[C@@H](C)[C@H](O)[C@@H](OC)[C@H]5O)c(OC)c4OC)[C@@H](C)O3)[C@@H]2O)C[C@@H]1OC
  Potency: 3 nM (active)

## CCN(C(C)=O)[C@H]1CO[C@@H](O[C@H]2[C@H](O[C@H]3C#C/C=C\C#C[C@]4(O)CC(=O)C(NC(=O)OC)=C3/C4=C\CSSSC)O[C@H](C)[C@@H](NO[C@H]3C[C@H](O)[C@H](SC(=O)c4c(C)c(I)c(O[C@@H]5O[C@@H](C)[C@H](O)[C@@H](OC)[C@H]5O)c(OC)c4OC)[C@@H](C)O3)[C@@H]2O)C[C@@H]1OC
  Potency: 33.6 nM (active)

## CC(C)(C)OC(=O)Nc1ccc2[nH]c(C(=O)N3C[C@@H](CCl)c4c3cc(O)c3ccccc43)cc2c1
  Potency: 30 nM (active)

## COC(=O)c1cc2c3c(cc(O)c2[nH]1)N(C(=O)c1cc2cc(OC)c(OC)c(OC)c2[nH]1)CC3CCl (stereo not given)
  Potency: 4.2 nM (active)
